Assay results from PubChem BioAssay (EPA / NIEHS).
Results filed as inconclusive are left out. Activity calls are given as the source filed them. The calls were made as follows, unless noted: active = hit-call score of the fitted dose curve at least 0.9, where 1 is the maximum; inactive = score below 0.9.

How the values were obtained:
[1] = biological target: Steroid hormone receptor ERR1 (Homo sapiens) (UniProt P11474); assay: ATG_ERRa_TRANS: Attagene TRANS-FACTORIAL HepG2 Assay for human Estrogen-Related Receptor alpha (ERRa) (AID 2282971; active = hit-call score of the fitted dose curve at least 0.9, where 1 is the maximum); settings: HepG2 Attagene TRANS reporter, ERRa transactivation
Chain of Steroid hormone receptor ERR1 (Homo sapiens) (P11474 whole entry, looked up, the tested form may be a part): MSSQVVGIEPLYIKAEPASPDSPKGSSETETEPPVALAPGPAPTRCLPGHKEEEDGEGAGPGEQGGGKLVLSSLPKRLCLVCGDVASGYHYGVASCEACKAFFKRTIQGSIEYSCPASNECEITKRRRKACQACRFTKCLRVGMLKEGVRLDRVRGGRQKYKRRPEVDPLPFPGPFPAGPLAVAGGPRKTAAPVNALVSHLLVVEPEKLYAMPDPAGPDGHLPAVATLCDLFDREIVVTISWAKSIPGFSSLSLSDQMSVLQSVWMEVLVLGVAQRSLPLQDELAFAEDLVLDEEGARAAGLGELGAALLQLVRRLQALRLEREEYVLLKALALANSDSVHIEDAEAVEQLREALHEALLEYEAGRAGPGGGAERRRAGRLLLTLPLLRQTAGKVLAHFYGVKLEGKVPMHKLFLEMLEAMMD
Outline: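 HepG2 cells transiently transfected with GAL4-UAS reporter units and chimeric NR-Gal4 constructs; after 24 hour compound incubation, reporter mRNA quantified by RT-PCR, fluorescent labelling and capillary electrophoresis, gain of signal versus DMSO.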

[2] = BSK_3C_Vis: BioMAP Diversity Plus: 3C Assay for Morphology Visualization (AID 2283025); settings: primary human endothelial cells (HUVEC);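 also: fitted both ways so gain or loss versus DMSO counts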
Outline: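 Morphology read by light microscopy serves as a background control for the multiplexed 3C assay in human umbilical vein endothelial cells, taken 24 h after dosing, with DMSO as the negative control and bidirectional curve fitting.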

[3] = read-out: Transforming growth factor beta 1 (TGFb1), TGFB1 (gene 7040); assay: BSK_BE3C_TGFb1: BioMAP Diversity Plus: BE3C Assay for Transforming growth factor beta 1 (TGFb1) Biomarker Activity (AID 2283036;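 also: TGF-b1 protein level measured by ELISA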); settings: primary human bronchial epithelial cells; actives raise or lower the signal
Outline: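 Bronchial epithelial primary cells are treated with test chemical, then TGF-b1 is quantified by ELISA after 24 hours. Values derive from bidirectional fitting against DMSO, with cytotoxicity checked by SRB staining in parallel cultures.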

[4] = read-out: Transforming growth factor beta 1 (TGFb1), TGFB1 (gene 7040); assay: BSK_KF3CT_TGFb1: BioMAP Diversity Plus: KF3CT Assay for Transforming growth factor beta 1 (TGFb1) Biomarker Activity (AID 2283072); settings: primary human keratinocytes with fibroblasts; actives raise or lower the signal
Outline: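 KF3CT co-culture (keratinocytes + fibroblasts), 24 h exposure → TGF-b1 ELISA → bidirectional fit, DMSO = baseline. Parallel SRB total-protein staining (0.1% SRB, 10% TCA fixation, 560 nm) for cytotoxicity.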

[5] = BSK_SAg_Proliferation: Cell Proliferation Assessment in the BioMAP Diversity Plus: SAg Assay (AID 2283095); settings: primary human HUVEC with PBMC;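 also: relative cell number as total protein by SRB absorbance in sub-confluent culture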
Outline: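 Absorbance of sulforhodamine B at 560 nm reports total protein in a human vascular endothelial/PBMC co-culture after 96 h chemical exposure. Gain or loss of signal is fitted in both directions against DMSO.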

[6] = BSK_SAg_SRB: Viability Assessment in the BioMAP Diversity Plus: SAg Assay (AID 2283096); settings: primary human HUVEC with PBMC;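 also: cells read one day after compound addition; hits may be either gain or loss of signal compared with DMSO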
Outline: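 This overt-cytotoxicity endpoint quantifies protein in human endothelial/PBMC co-cultures at 24 h using SRB absorbance (560 nm) after trichloroacetic acid fixation. Values reflect signal change from the DMSO negative control, fitted bidirectionally.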

[7] = BSK_BT_PBMCCytotoxicity: PBMC Cytotoxicity Assessment in the BioMAP Diversity Plus: BT Assay (AID 2284225); settings: primary human B cells with PBMC;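 also: PBMC viability measured by Alamar Blue dye reduction fluorescence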
Outline: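 Viability by Alamar Blue reduction (6 h, ex/em 546/580 nm) after 90 h culture of SEB/TSST-1-activated PBMC (20 ng/mL each) given compound 1 h before activation. DMSO served as baseline for curve fitting.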

[8] = read-out: Secreted IgG (sIgG), gene 3500; assay: BSK_BT_sIgG: BioMAP Diversity Plus: BT Assay for Secreted IgG (sIgG) Biomarker Activity (AID 2284226); settings: primary human B cells with PBMC
Outline: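 Cells (B cells with peripheral blood mononuclear cells) are dosed, cultured 24 h, then supernatant IgG is measured by ELISA. DMSO serves as negative control; curves are fitted for signal increase.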

[9] = read-out: Interleukin 6 (IL6), IL6 (gene 3569); assay: BSK_BT_xIL6: BioMAP Diversity Plus: BT Assay for Interleukin 6 (IL6) Biomarker Activity (AID 2284228); settings: primary human B cells with PBMC
Outline: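 Human B cell/PBMC co-culture; secreted IL-6 quantified by Luminex xMAP 24 h after chemical dosing, fitted relative to DMSO. Parallel PBMC viability by Alamar Blue after 1 h pretreatment, 20 ng/mL SEB and TSST-1, 90 h incubation.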

[10] = read-out: Interleukin 17A (IL17A), IL17A (gene 3605); assay: BSK_BT_xIL17A: BioMAP Diversity Plus: BT Assay for Interleukin 17A (IL17A) Biomarker Activity (AID 2284229); settings: primary human B cells with PBMC
Outline: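 Co-culture of human B cells and PBMC, dosed for 24 h in 96-well format. Secreted IL-17A measured with Luminex xMAP; gain-direction fitting against DMSO as baseline.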

[11] = read-out: Tumor necrosis factor (Homo sapiens) (UniProt P01375); assay: BSK_BT_xTNFa: BioMAP Diversity Plus: BT Assay for Tumor necrosis factor alpha (TNF-alpha) Biomarker Activity (AID 2284230); settings: primary human B cells with PBMC
Outline: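 Endpoint derived in the positive direction versus DMSO vehicle. Cells: B cells together with PBMC, exposed 24 h before TNF-alpha in the medium was read on the Luminex xMAP platform.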

[12] = read-out: Collagen I, COL1A1 (gene 1277); assay: BSK_MyoF_CollagenI: BioMAP Diversity Plus: MyoF Assay for Collagen I Biomarker Activity (AID 2284238); settings: primary human lung fibroblasts
Outline: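 Primary human lung fibroblasts (MyoF system) treated 24 h; Collagen I quantified by ELISA and fitted in positive direction against DMSO. Parallel SRB total-protein staining assessed overt cytotoxicity.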

[13] = read-out: Collagen III, COL3A1 (gene 1281); assay: BSK_MyoF_CollagenIII: BioMAP Diversity Plus: MyoF Assay for Collagen III Biomarker Activity (AID 2284239); settings: primary human lung fibroblasts
Outline: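 Primary human lung fibroblasts (BioMAP MyoF system) exposed 24 h. Collagen III measured by ELISA; positive-direction fit relative to DMSO.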

[14] = read-out: Interleukin 17F (IL17F), IL17F (gene 112744); assay: BSK_BT_xIL17F: BioMAP Diversity Plus: BT Assay for Interleukin 17F (IL17F) Biomarker Activity (AID 2284243); settings: primary human B cells with PBMC
Outline: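 Human PBMC co-cultured with B cells, compound exposure 24 h; secreted IL-17F quantified by Luminex xMAP, referenced to DMSO control. PBMC viability measured in parallel by Alamar Blue reduction.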

[15] = read-out: Actin alpha 1 (ACTA1), ACTA1 (gene 58); assay: BSK_MyoF_ACTA1: BioMAP Diversity Plus: MyoF Assay for Actin alpha 1 (ACTA1) Biomarker Activity (AID 2284244); settings: primary human lung fibroblasts
Outline: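 Cells were exposed to chemical for 24 h before a-SMA levels were quantified by ELISA in human lung fibroblasts. Increases were fitted against DMSO as negative control; parallel SRB staining (0.1% after 10% TCA fixation, 560 nm) assessed cytotoxicity.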

[16] = read-out: Interleukin 2 (IL2), IL2 (gene 3558); assay: BSK_BT_xIL2: BioMAP Diversity Plus: BT Assay for Interleukin 2 (IL2) Biomarker Activity (AID 2284245); settings: primary human B cells with PBMC
Outline: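 The BT system combines human B cells with peripheral blood mononuclear cells. Twenty-four hours after chemical dosing, secreted IL-2 was measured with xMAP bead technology, and responses were analyzed as increases over DMSO controls.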

[17] = read-out: Basic fibroblast growth factor (bFGF), FGF2 (gene 2247); assay: BSK_MyoF_bFGF: BioMAP Diversity Plus: MyoF Assay for Basic fibroblast growth factor (bFGF) Biomarker Activity (AID 2284246); settings: primary human lung fibroblasts
Outline: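 Chemicals are added to human lung fibroblast cultures and incubated 24 h. bFGF is then measured by ELISA, while parallel cultures receive SRB staining for total protein as a cytotoxicity check. Data are fitted upward against DMSO.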

[18] = read-out: Collagen IV, COL4A1 (gene 1282); assay: BSK_MyoF_CollagenIV: BioMAP Diversity Plus: MyoF Assay for Collagen IV Biomarker Activity (AID 2284247); settings: primary human lung fibroblasts
Outline: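 Human lung fibroblast system, 24 h chemical exposure. Endpoint: Collagen IV by ELISA, upward fit vs DMSO.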

[19] = read-out: Interleukin-8 (IL8), CXCL8 (gene 3576); assay: BSK_MyoF_IL8: BioMAP Diversity Plus: MyoF Assay for Interleukin-8 (IL8) Biomarker Activity (AID 2284261); settings: primary human lung fibroblasts
Outline: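 Human lung fibroblast (MyoF system) cultures dosed for 24 h, then IL-8 measured by ELISA. Response taken relative to DMSO; parallel SRB total-protein staining for cytotoxicity.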

[20] = read-out: Decorin, DCN (gene 1634); assay: BSK_MyoF_Decorin: BioMAP Diversity Plus: MyoF Assay for Decorin Biomarker Activity (AID 2284265); settings: primary human lung fibroblasts
Outline: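 Human lung fibroblast cultures were dosed for 24 h, and decorin was then measured by ELISA. Parallel cultures were stained with sulforhodamine B for total protein as a cytotoxicity check. Gain of signal was fitted relative to DMSO.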

Measured: AC50

Chain of Tumor necrosis factor (Homo sapiens) (P01375 whole entry, looked up): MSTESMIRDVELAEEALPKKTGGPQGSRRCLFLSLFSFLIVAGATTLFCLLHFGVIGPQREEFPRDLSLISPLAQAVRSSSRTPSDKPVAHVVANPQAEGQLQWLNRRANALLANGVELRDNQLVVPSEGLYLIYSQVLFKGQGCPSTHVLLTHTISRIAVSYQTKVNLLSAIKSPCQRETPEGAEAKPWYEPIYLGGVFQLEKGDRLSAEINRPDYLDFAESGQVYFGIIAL

C=CC(=O)OCC(CC)CCCC (stereo unspecified)
inactive: [1] | [2] | [3] | [5] | [6] | [7] | [8] | [9] | [10] | [11] | [12] | [13] | [14] | [15] | [16] | [17] | [18] | [19]
active: [4] 0.164 µM | [20] 0.016 µM

CC1(C)C(=O)NC(=O)NC1=O
inactive: [1]

CC(C)CCCCCCCOP(=O)(Oc1ccccc1)Oc1ccccc1
inactive: [1] | [3] | [18]
active: [2] 5.61 µM | [4] 20 µM | [5] 15.8 µM | [6] 25.9 µM | [7] 35.8 µM | [8] 18.9 µM | [9] 26.1 µM | [10] 19.5 µM | [11] 31.3 µM | [12] 8.57 µM | [13] 8.98 µM | [14] 25.5 µM | [15] 8.22 µM | [16] 26.4 µM | [17] 20 µM | [19] 5.07 µM | [20] 8.75 µM
